Compound activity (PubChem)
S-ASM inh – Inhibitors of Secretory Acid Sphingomyelinase (S-ASM): qHTS. Sphingomyelin phosphodiesterase (Homo sapiens), P17405. placental ASM, HMU-PC fluorogenic substrate, 60 min. Potency, µM (doses to about 57.5 µM), without a hit: at the top dose activity change, negative = inhibition, most hits filed as inhibitors. 340,000 tested, 0.006% active; further: potency means the concentration at half of the fitted maximal effect
Target sequence (P17405 47-631 limits assumed): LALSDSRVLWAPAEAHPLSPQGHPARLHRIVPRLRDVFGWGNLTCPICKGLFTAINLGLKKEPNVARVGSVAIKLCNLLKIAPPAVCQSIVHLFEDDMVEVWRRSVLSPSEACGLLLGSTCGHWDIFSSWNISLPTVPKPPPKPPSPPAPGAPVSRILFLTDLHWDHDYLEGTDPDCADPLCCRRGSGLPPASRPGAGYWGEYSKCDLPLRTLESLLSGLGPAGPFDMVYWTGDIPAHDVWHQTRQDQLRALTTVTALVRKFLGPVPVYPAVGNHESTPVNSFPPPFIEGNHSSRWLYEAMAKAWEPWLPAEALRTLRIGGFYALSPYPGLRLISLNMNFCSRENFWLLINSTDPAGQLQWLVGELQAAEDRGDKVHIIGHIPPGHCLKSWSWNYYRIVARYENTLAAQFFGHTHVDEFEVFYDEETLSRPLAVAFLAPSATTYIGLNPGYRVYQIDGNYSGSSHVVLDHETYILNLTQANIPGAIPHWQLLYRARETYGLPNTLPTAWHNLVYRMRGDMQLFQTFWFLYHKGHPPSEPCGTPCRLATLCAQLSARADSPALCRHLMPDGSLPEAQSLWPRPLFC
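Human placenta-derived ASM preincubated with compound 10 min at room temperature, then reacted with 9 uM (final) fluorogenic HMU-PC substrate for 60 min at 37 C. Stop solution raises pH to 10; fluorescence read at Ex 386/Em 447 nm.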
TGFb SMAD3 inh – qHTS for Inhibitors of TGF-b; Potency, µM (doses to about 46.1 µM), for inactives: top-dose activity, negative = inhibition, usual class: inhibitors; AID 588855, 2011; 410,000 tested, 1.2% active; HepG2 CAGA-GFP TGF-b/SMAD3 reporter, GFP fluorescence, 18 h; TGF-beta stimulated, 500 pg/mL final; further: potency means the concentration at half of the fitted maximal effect; on the % scale 0 is the no-effect control and ±100 the full control effect; nearly all actives have a fitted effect of over 65% in size
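HEPG2 CAGA-GFP, 1000 cells/well; 2 h settle, 37 C; cpd via pin tool; TGF-b 500 pg/mL final; 18 h, 37 C; GFP imaging ex488/em500-530; %Activity normalised to -TGF-b and +DMSO controls; CRC fit, curve class.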
TDP1 cell noCPT – qHTS for Inhibitors of human tyrosyl-DNA phosphodiesterase 1 (TDP1): qHTS in cells in absence of CPT. DT40 Tdp1-/- hTDP1 cells, no CPT, ATP luminescence, 48 h. Potency, µM (top dose mostly 46.2 µM), for the others: at the highest dose activity change, negative = growth inhibition, hits mostly inhibitors. 420,000 tested, 15% active. AID 686978, 2013; further: potency means the concentration at half of the fitted maximal effect; on the % scale 0 is the no-effect control and ±100 the full control effect; nearly all actives have a fitted effect of over 55% in size
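No-CPT arm: Tdp1-/-;hTDP1 DT40 cells (400/well) plus compounds, incubated ≥48 hr at 37 °C. Readout CellTiter-Glo luminescence.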
IL-1B inflam inh – qHTS for Inhibitors of Inflammasome Signaling: IL-1-beta AlphaLISA Primary Screen; THP-1 LPS/ATP IL-1B secretion, AlphaLISA, 16 h; active compounds read low; activity change, % at 57.5 µM; 360,000 tested, 4.7% active; in the data active means activity change below about -50%; inconclusive means mostly about -30% to -49%; further: on the % scale 0 is the no-effect control and ±100 the full control effect
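THP-1 cells pretreated 1 hr with compounds (up to 57.5 uM final), then stimulated with LPS (250 ng/mL final) plus ATP (1.25 mM final); secreted IL-1B measured by AlphaLISA after 16 hr, decreased signal indicating inhibition.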
TDP1 cell CPT – qHTS for Inhibitors of human tyrosyl-DNA phosphodiesterase 1 (TDP1): qHTS in cells in presence of CPT; Potency, µM (series often up to 46.2 µM), inactives show top-dose activity change, negative = growth inhibition, hits mostly inhibitors; chicken DT40 Tdp1-/-;hTDP1 cells + 20 nM CPT, ATP luminescence, 48 h; 420,000 tested, 12% active; further: potency means the concentration at half of the fitted maximal effect; on the % scale 0 is the no-effect control and ±100 the full control effect; nearly all actives have a fitted effect of over 55% in size
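Chicken DT40 Tdp1-/- cells stably complemented with human TDP1 were seeded at 400 cells/well in medium containing 20 nM camptothecin, exposed to pin-transferred compounds, and grown at 37 °C for at least 48 hr. Viability was read as ATP luminescence.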
HepG2 tox – qHTS for Inhibitors of TGF-b: Cytotox Counterscreen | HepG2 CAGA-GFP viability, ATP luminescence, 18 h | Potency, µM (series often up to 46.1 µM), for inactives: at the highest dose activity change, negative = cytotoxicity, hits mostly cytotoxic | 410,000 tested, 0.76% active | AID 588856, 2011; further: potency means the concentration at half of the fitted maximal effect
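HepG2 CAGA-GFP cells (1000/well, DMEM with 1% FBS) received compound, then TGF-beta at 500 pg/mL final, and were incubated 18 hours at 37 degrees C. Viability was read by CellTiter-Glo luminescence. Media-only wells were set as complete cell-killing and DMSO as no toxicity.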
The depositor's hits bear a star; ! = repeats disagree. Sampled rows, rich in hits. Any-hit rate of the full collection: about 19%. Unless noted, the call rests on the fitted dose curve; in most records, active means well fitted curve in the direction sought with a large enough effect; inconclusive means small, poorly fitted or top-dose-only effect, or another doubt; inactive means no such curve, though single readings can be large; an effect the other way counts as inactive or inconclusive.

`Cc1cc(C)cc(NS(=O)(=O)c2ccc3c(c2)C(C)(C)C(=O)N3C)c1` gave S-ASM inh 0%, TGFb SMAD3 inh inconclusive, TDP1 cell noCPT inconclusive, IL-1B inflam inh -3, TDP1 cell CPT inconclusive and HepG2 tox -2%.
CC(=O)NCCNC(=O)c1ccc(NC2=NC3CS(=O)(=O)CC3S2)cc1 (configuration not stated) was read as S-ASM inh 1%, TGFb SMAD3 inh -1%, TDP1 cell noCPT 3%, IL-1B inflam inh 9, TDP1 cell CPT 0% and HepG2 tox -2%.
For COc1ccc(-c2oc3cccnc3c2C#CC2(O)CCCCC2)cc1 the results were S-ASM inh 74%, TGFb SMAD3 inh inconclusive, TDP1 cell noCPT 23µM*, IL-1B inflam inh -56*, TDP1 cell CPT inconclusive and HepG2 tox 23%.
C=CC[C@@H]1/C=C(\C)C[C@H](C)C[C@H](OC)[C@H]2O[C@@](O)(C(=O)C(=O)N3CCCC[C@H]3C(=O)O[C@H](/C(C)=C/[C@@H]3CC[C@@H](O)[C@H](OC)C3)[C@H](C)[C@@H](O)CC1=O)[C@H](C)C[C@@H]2OC was read as TDP1 cell noCPT 3µM* and TDP1 cell CPT 3.3µM*.
For CN(C)c1ccc(/C=C/c2ccnc3ccc(Cl)cc23)cc1 the results were TGFb SMAD3 inh inconclusive, TDP1 cell noCPT 13µM*, TDP1 cell CPT inconclusive and HepG2 tox -34%.
Screening CCOc1ccccc1CN1CCc2nc(Nc3ccc4c(c3)OCCO4)ncc2C1 returned TGFb SMAD3 inh -4%, TDP1 cell noCPT inconclusive, TDP1 cell CPT inconclusive and HepG2 tox -27%.
Cc1ccc(S(=O)(=O)N(C)CC(=O)Nc2ccncc2)cc1 was read as S-ASM inh 2%, TGFb SMAD3 inh -7%, TDP1 cell noCPT inconclusive, IL-1B inflam inh 7, TDP1 cell CPT inconclusive and HepG2 tox -4%.
For Cc1ccc(OC(C)C(=O)N2CCCc3ccccc32)cc1 (configuration not stated) the results were S-ASM inh 3%, TGFb SMAD3 inh -6%, TDP1 cell noCPT 26µM*, IL-1B inflam inh -8, TDP1 cell CPT inconclusive and HepG2 tox -17%.
CC1(c2cccc3ccccc23)OC(=O)c2ccccc21 (configuration not stated) was read as S-ASM inh 1%, TGFb SMAD3 inh -28%, TDP1 cell noCPT inconclusive, IL-1B inflam inh -16, TDP1 cell CPT inconclusive and HepG2 tox -17%.
For O=[N+]([O-])c1cc(C(F)(F)F)ccc1NCCNC(=S)Nc1ccc(Cl)cc1 the results were S-ASM inh inconclusive, TGFb SMAD3 inh 5µM*, TDP1 cell noCPT 18µM*, IL-1B inflam inh -88*, TDP1 cell CPT 29µM* and HepG2 tox 10µM*.
`CCCC(=O)Nc1cc(OC)c(NC(=S)Nc2cccc(C)c2)cc1OC` gave TGFb SMAD3 inh 9%, TDP1 cell noCPT -24%, IL-1B inflam inh 0, TDP1 cell CPT inconclusive and HepG2 tox 0%.
Cc1ccc(NC(=O)Cn2c(=O)n(CCC(=O)N3CCc4ccccc4C3)c(=O)c3ccccc32)cc1 was read as TGFb SMAD3 inh 23%, TDP1 cell noCPT 16µM*, TDP1 cell CPT 18µM* and HepG2 tox 7%.
OCCN(CCO)c1ccc(C(c2ccccc2Cl)c2ccc(N(CCO)CCO)cc2Cl)c(Cl)c1 was read as S-ASM inh -16%, TGFb SMAD3 inh -24%, TDP1 cell noCPT 18µM*, IL-1B inflam inh inconclusive, TDP1 cell CPT inconclusive and HepG2 tox -105%.
`COc1ccc(C(=O)N(Cc2ccco2)Cc2ccco2)cc1` gave TGFb SMAD3 inh 0%, TDP1 cell noCPT inconclusive, TDP1 cell CPT inconclusive and HepG2 tox -16%.
Cc1nn(-c2ccccc2)c2c1N(CCCC(=O)NCc1ccc(OC(C)C)cc1)C(=O)CS2 was read as TGFb SMAD3 inh inconclusive, TDP1 cell noCPT 7.3µM*, TDP1 cell CPT 15µM* and HepG2 tox -20%.
For O=C(CSc1nc(=O)n(Cc2ccccn2)c2c1CCC2)Nc1cccc(Cl)c1 the results were TGFb SMAD3 inh inconclusive, TDP1 cell noCPT inconclusive, TDP1 cell CPT inconclusive and HepG2 tox 3%.
CCCCOc1cccc(C(=O)NC(=S)Nc2cccc(C(F)(F)F)c2)c1 was read as S-ASM inh -7%, TGFb SMAD3 inh inconclusive, TDP1 cell noCPT 29µM*, IL-1B inflam inh -9, TDP1 cell CPT inconclusive and HepG2 tox -36%.
Screening CCCSc1ncc(Cl)c(C(=O)N(Cc2ccc(Cl)cc2)Cc2ccco2)n1 returned TDP1 cell noCPT inconclusive, TDP1 cell CPT inconclusive and HepG2 tox -20%.
NC(Cc1ccc(O)c(O)c1)C(=O)O (configuration not stated) was read as TDP1 cell noCPT 2.9µM* and TDP1 cell CPT 3.7µM*.
Screening Cc1ccccc1OCCC(=O)OCC(=O)Nc1ccc2[nH]c(=O)[nH]c2c1 returned TGFb SMAD3 inh -20%, TDP1 cell noCPT 6%, IL-1B inflam inh 8, TDP1 cell CPT -6% and HepG2 tox -6%.
Screening CCCCOc1ccc(CNC(=O)CCCN2C(=O)CSc3c2c(C)nn3-c2ccccc2)cc1 returned TGFb SMAD3 inh inconclusive, TDP1 cell noCPT 13µM*, TDP1 cell CPT 18µM* and HepG2 tox -23%.
`CCOc1ccccc1NC(=O)CSc1c(C)cnc2c1c(=O)n(C)c(=O)n2C` gave TGFb SMAD3 inh 21%, TDP1 cell noCPT inconclusive, TDP1 cell CPT inconclusive and HepG2 tox 2%.
`CCN(C(=O)Cn1cnc2onc(-c3ccc(F)cc3)c2c1=O)c1cc(C)ccc1C` gave TGFb SMAD3 inh 26%, TDP1 cell noCPT 21µM*, TDP1 cell CPT 13µM* and HepG2 tox 1%.
`O=C(Nc1ccc(F)c([N+](=O)[O-])c1)C(=O)c1c(O)[nH]c2ccccc12` gave S-ASM inh 11%, TGFb SMAD3 inh -11%, TDP1 cell noCPT 13µM*, IL-1B inflam inh 0, TDP1 cell CPT 18µM* and HepG2 tox -11%.
